# Screening data deposited in PubChem BioAssay by National Center for Advancing Translational Sciences (NCATS).
# Cycloheximide cs: counter-screen for Shiga toxin inhibitors: cycloheximide protein synthesis inhibition; 12% of 300,000 active; cell reporter, cycloheximide protein synthesis inhibition counterscreen; max response, %; in the data active = max response mostly above about 13%, no sharp cut-off; inactive = mostly below about 14%; also: read at 38.3 µM for the half of the compounds with a filed dose; 0% is about no effect
# Tb PYK inh: blocks Trypanosoma brucei pyruvate kinase; Q57TT1; TbPYK enzyme, Kinase-Glo Plus ATP luminescence, 45 min; Potency, µM (titrated, usually from 76.8 µM), for the others: top-dose activity, negative = inhibition, hits mostly inhibitors; 0.12% of 410,000 active; AID 624173; also: potency is read from the fitted curve at half-maximal effect; % is scaled to controls: 0 for no effect and ±100 for the full control effect; nearly all actives have a fitted effect of over 50% in size
#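 Readout: single end-point luminescence (Kinase-Glo Plus, 10 min). Reaction conditions were TbPYK/substrate plus 130 uM ADP, 45 min at RT, pH 7.2 TEA buffer. No-enzyme wells served as controls, and data were normalized before concentration-response fitting.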
# LmPK inhibitor: LmPK (Leishmania mexicana) enzyme inhibition. Q27686. Potency, µM (doses to about 57.5 µM), for the others: at the highest dose activity change, negative = inhibition, usual class: inhibitors. 0.37% of 290,000 active. purified LmPK, Kinase-Glo ATP luminescence, 1 h; also: potency is read from the fitted curve at half-maximal effect; % is scaled to controls: 0 for no effect and ±100 for the full control effect
# Target sequence (Q27686 whole entry, looked up): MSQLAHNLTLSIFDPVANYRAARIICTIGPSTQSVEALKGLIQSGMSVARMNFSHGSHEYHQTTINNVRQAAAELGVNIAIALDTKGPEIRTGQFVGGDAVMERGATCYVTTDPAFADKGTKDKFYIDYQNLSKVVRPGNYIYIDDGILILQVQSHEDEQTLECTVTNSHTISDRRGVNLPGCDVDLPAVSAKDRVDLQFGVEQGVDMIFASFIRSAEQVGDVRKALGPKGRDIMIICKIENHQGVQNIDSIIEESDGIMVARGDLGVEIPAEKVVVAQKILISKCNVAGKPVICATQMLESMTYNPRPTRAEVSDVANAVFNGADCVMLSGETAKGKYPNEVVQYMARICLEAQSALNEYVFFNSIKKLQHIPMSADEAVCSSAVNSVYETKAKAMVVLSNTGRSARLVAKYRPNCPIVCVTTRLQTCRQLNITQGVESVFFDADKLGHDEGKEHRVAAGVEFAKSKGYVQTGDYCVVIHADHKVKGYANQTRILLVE
#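 qHTS format; LmPK 0.1 nM; substrates PEP 0.5 mM and ADP 0.1 mM. One-hour room-temperature incubation, then coupled luciferase luminescence; 0.5 nM enzyme wells mark activation.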
# Shiga inhibitor: inhibitors of Shiga toxin in Vero cells | 9.2% of 290,000 active | inhibition, % at 38.7 µM | Vero cells, Shiga toxin protein synthesis inhibition reporter; in the data active = inhibition mostly above about 28%, no sharp cut-off; inactive = mostly below about 43%; also: 0% is about no effect
# FBPA Giardia inh: blocks Giardia fructose-bisphosphate aldolase activity; AID 2451; Potency, µM (highest dose often 59.6 µM), for inactives: at the highest dose activity, negative = inhibition, most hits filed as inhibitors; A8B2U2; 0.71% of 290,000 active; purified Giardia FBPA; also: potency is read from the fitted curve at half-maximal effect; % is scaled to controls: 0 for no effect and ±100 for the full control effect; nearly all actives have a fitted effect of over 55% in size
#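 Giardia FBPA (40 nM reagent) was preincubated 10 min at RT with compound (up to 57.5 uM final), then substrate plus GAPDH/TPI/NAD/arsenate coupling system with diaphorase/resazurin was added; resorufin fluorescence (525/598 nm) was read after 20 min.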
# Sm TGR block: S. mansoni TGR enzyme inhibition. Q962Y6. Potency, µM (series often up to 114 µM), for the others: at the top dose activity change, negative = inhibition, most hits filed as inhibitors. purified TGR, DTNB reduction, TNB absorbance 405 nm. 3% of 360,000 active; also: potency is read from the fitted curve at half-maximal effect; % is scaled to controls: 0 for no effect and ±100 for the full control effect; nearly all actives have a fitted effect of over 60% in size
#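 TGR 20 nM + NADPH 100 uM (dispensed conc.), cpd preinc 15 min RT; start with NADPH (500 uM addition) then DTNB (15 mM addition). Kinetic TNB absorbance, 405 nm filter. Four-parameter Hill fit across titration.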
# Active calls of the source: *; ? = inconclusive; nt = no result given; [ ] = another dose, or the depositor's remark. The full list was thinned out, with hits kept by preference. Unless noted, calls follow the shape of the dose curve; as a rule, active = well fitted curve in the direction sought with a large enough effect; inconclusive = small, poorly fitted or top-dose-only effect, or another doubt; inactive = no such curve, though single readings can be large; an effect the other way counts as inactive or inconclusive.
SMILES,Cycloheximide cs,Tb PYK inh,LmPK inhibitor,Shiga inhibitor,FBPA Giardia inh,Sm TGR block
CCCc1nn2c(=O)cc(COC(=O)c3ccc4c(c3)OCO4)nc2s1,nt,-2%,nt,nt,nt,7%
C[C@@H]1C(=O)O[C@H]2C[C@@]34[C@H]5C[C@@H](C(C)(C)C)[C@]36[C@H](OC(=O)[C@H]6O)O[C@]4(C(=O)O5)[C@]21O,-4,nt,nt,-9,2%,nt
O=C(NC(=S)NCC1CCCO1)c1ccc(Br)o1 (stereo not drawn),30*,-8%,0%,67,-4%,-10%
O=C(Nc1cccnc1)Nc1ccc2c(c1)OCO2,43*,nt,?,88*,-8%,-11%
CC(=O)n1nnc2ccccc21,6,nt,nt,14,4%,nt
COc1ccc(CCNC(=O)CN2C(=O)COc3ccccc32)cc1OC,nt,-2%,nt,nt,nt,7%
CCOC(=O)C1(Cc2cccc(OC)c2)CCCN(C(=O)c2ccc(OC)o2)C1 (stereo not drawn),41*,-1%,-5%,113*,nt,50µM*
COc1ccccc1NC(=O)COc1ccccc1C(=O)c1cnn(-c2ccccc2)c1,47*,-1%,-5%,24,-2%,-17%
O=C(CSc1nc(=O)n(Cc2ccncc2)c2c1CCC2)Nc1cccc(F)c1,nt,0%,nt,nt,nt,?
Cc1cc(S(=O)(=O)N2CCCOC2CNC(=O)C(=O)NCCCN2CCOCC2)ccc1F (stereo not drawn),-2,-11%,-5%,-1,nt,0%
CSc1cccc(-n2cc(-c3ccc4c(c3)OCO4)[nH]c2=O)c1,29*,-8%,-1%,83*,-4%,?
c1ccc2c(c1)OCC(CNCC1COc3ccccc3O1)O2 (stereo not drawn),-4,-3%,-2%,-2,?,-10%
CSc1ccc(CN(C)C(=O)C(Cc2ccccc2)NC(=O)c2ccccc2)cc1 (stereo not drawn),40*,-11%,-12%,65*,nt,-35%
Cc1ccc(-c2nc(CS(=O)CC(=O)N3CCN(c4cccc(Cl)c4)CC3)c(C)o2)cc1 (stereo not drawn),nt,2%,nt,nt,nt,?
CC(C)Cn1c([N+](=O)[O-])nc2c1c(=O)[nH]c(=O)n2C,-2,0%,0%,2,?,22µM*
Cc1cc(C(=O)N/N=C/c2c[nH]c3ccccc23)c(C)o1,27*,16%,0%,26,2%,-2%
CC(NC(=O)Nc1ccccc1C(F)(F)F)c1c(-n2cccc2)sc2c1CCCC2 (stereo not drawn),nt,2%,nt,nt,nt,-16%
COC(=O)CCC(C)C1CCC2C3CC[C@H]4CC(O)CC[C@@]4(C)C3CC(O)[C@]12C (stereo partly drawn),nt,nt,nt,nt,6%,nt
Cc1c(-c2nc3ccccc3[nH]2)cnn1C,nt,-3%,nt,nt,nt,-3%
COc1ccccc1CNC(=O)CCC1N=C2c3ccccc3N=C(SCc3ccc(C)cc3)N2C1=O (stereo not drawn),nt,-5%,nt,nt,nt,0%
O=C(COc1ccc(Cl)cc1Cl)NC1CCSC1=O (stereo not drawn),40*,1%,3%,131*,-2%,-4%
COc1ccc(NCc2nc3ccccc3n2CCOc2ccccc2C)cc1,nt,2%,nt,nt,nt,1%
COC(=O)CC(=O)CSc1nc2c(cc1C#N)CCC2,18*,-18%,?,54*,6%,34%
CCC(=O)N1CCN(c2ccc(NC(=O)c3cccs3)cc2)CC1,15*,0%,10%,68*,4%,10%
CCCCCn1c(NCc2ccccc2OC)nc2ccccc21,nt,2%,nt,nt,nt,8%
SMILES,Cycloheximide cs,Tb PYK inh,LmPK inhibitor,Shiga inhibitor,FBPA Giardia inh,Sm TGR block
CCn1nc(C(=O)OCC(=O)Nc2nc(-c3ccc(OC)cc3)cs2)c2ccccc2c1=O,46*,-3%,-1%,50*,0%,?
Cc1cccc(C(=O)Nc2cc3c(cc2C)n(C)c(=O)n3C)c1,nt,-6%,nt,nt,nt,-1%
O=C(Nc1ncc(Cc2cccc(Cl)c2)s1)C1=NCCN1,11,-7%,5%,-22,nt,12%
Cc1ccc(C(C)(O)CS(=O)(=O)Cc2ccccc2)cc1 (stereo not drawn),16*,-2%,2%,19,16%,?
COc1cn(-c2ccccc2)nc1C(=O)Nc1ccccc1,47*,4%,-1%,82*,-1%,0%
O=C(NC1CCCCCCC1)c1ccco1,18*,1%,-6%,43*,1%,-2%
CCC(C)(C)n1nnnc1C(c1cc2ccc(OC)cc2[nH]c1=O)N1CCN(C2CCCCC2)CC1 (stereo not drawn),-6,11%,0%,-17,-7%,?
Cc1ccc(OCC(=O)Nc2ccc(S(=O)(=O)Nc3cc(C)nc(C)n3)cc2)c(Br)c1,nt,-5%,nt,nt,nt,-6%
COc1ccc(-c2sc(Nc3ccc(F)c(F)c3F)nc2CCC(=O)NN)cc1,42*,-2%,2%,100*,5%,3%
CCc1ccc(OCC(=O)N(Cc2cccs2)c2ccc(Cl)cc2)cc1,nt,-6%,nt,nt,nt,-1%
Cc1[nH]c2ccccc2c1/C=N/NC(=O)c1cc(C(C)(C)C)[nH]n1,12*,0%,4%,22,-10%,-8%
CCOC(=O)c1cccc(N2CC3CNC(=O)C2(C(=O)OC)N3C)c1 (stereo not drawn),nt,1%,nt,nt,nt,nt
COc1ccc(CNC(=O)CCc2nc(-c3ccc(OC)cc3)no2)cc1,nt,4%,nt,nt,nt,-5%
COC(=O)c1c(C)[nH]c(C(=O)/C=C/c2ccccc2)c1C,43*,-2%,1%,89*,5%,4%
Cc1cc2c(s1)c1cnn(Cc3ccc(-c4ccccc4)cc3)c(=O)c1n2C,-3,nt,nt,-7,nt,nt
Cc1c(Br)c(C(=O)N2CCc3ccccc32)nn1C,91*,-9%,-23%,62*,-1%,0%
O=C(Oc1ccc(/C=N/NC(=O)c2ccccn2)cc1)c1cccc(Br)c1,28*,1%,3%,59*,nt,-4%
CCOc1ccc(N(CC)S(=O)(=O)N2CCCC(C(=O)Nc3cc(Cl)ccc3OC)C2)cc1 (stereo not drawn),nt,-21%,nt,nt,nt,-1%
O=C(CCc1ccccc1)Nc1cc(C(F)(F)F)ccc1Cl,-3,2%,2%,-6,-1%,7%
CC(=O)C1=NOC2C(=O)N(c3ccc(Cl)cc3)C(=O)C12 (stereo not drawn),-4,-18%,-1%,8,-3%,3.5µM*
